PubChem BioAssay (NCATS)
Results filed as inconclusive are left out. The source made the active and inactive calls. Calls come from the whole dose curve.

How the values were obtained:
Settings in all cases: outcome: dose series up to 57.1 µM unless noted
[1] = Primary qHTS for inhibitors of SARS-S pseudo-typed particle cell entry (AID 1479145); note: nearly all actives have a fitted effect of over 45% in size; for activity change, negative = inhibition: series mostly up to about 57 µM
[2] = Primary qHTS for Huh7 cytotoxicity: counterscreen for inhibitors of MERS-S pseudotyped particle cell entry (AID 1479147)
[3] = Primary qHTS for inhibitors of MERS-S pseudo-typed particle cell entry (AID 1479149); note: nearly all actives have a fitted effect of over 60% in size; for activity change, negative = inhibition: series mostly up to about 57 µM
[4] = Primary qHTS for Vero E6 cytotoxicity: counterscreen for inhibitors of SARS-S pseudo-typed particle cell entry (AID 1479150)
[5] = Cytotoxicity counterscreen for inhibitors of SARS-CoV-2 cell entry (AID 1645845); note: nearly all actives have a fitted effect of over 50% in size; for activity change, negative = cytotoxicity: series mostly up to about 57 µM
In short: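 HEK293-ACE2 cells (Expi293F stably expressing human ACE2) seeded overnight, then compound for 1 h plus 48 h at 37C. Viability as ATP content by luminescence; normalized to wells with cells and media-only wells.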
% is set by controls: 0 for no effect and ±100 for the full control effect.

CN(C)CC(=O)O
inactive: Potency [1] | Potency [2] | Potency [3] | Potency [4] | Potency [5]

CC1(C)S[C@@H]2[C@H](NC(=O)C(C(=O)O)c3ccsc3)C(=O)N2[C@H]1C(=O)O (stereo not given in full)
inactive: Potency [1] | Potency [2] | Potency [3] | Potency [4] | Potency [5]

CCO/N=C(\C(=O)N[C@@H]1C(=O)N2C(C(=O)O)=C(Sc3nc(-c4cc[n+](C)cc4)cs3)CS[C@H]12)c1nsc(NP(=O)(O)O)n1
inactive: Potency [1] | Potency [2] | Potency [3] | Potency [4] | Potency [5]

FC(F)(F)C(F)(F)C(F)(F)C(F)(F)C(F)(F)C(F)(F)F
inactive: Potency [1] | Potency [2] | Potency [3] | Potency [4] | Potency [5]

CC(C)(C)NC(=O)[C@@H]1C[C@@H]2CCCC[C@H]2CN1C[C@@H](O)[C@H](Cc1ccccc1)NC(=O)[C@H](CC(N)=O)NC(=O)c1ccc2ccccc2n1
inactive: Potency [1] | Potency [2] | Potency [3] | Potency [4] | Potency [5]

OC[C@H]1O[C@@H](O)[C@H](O)[C@@H](O)[C@@H]1O
inactive: Potency [1] | Potency [2] | Potency [3] | Potency [4] | Potency [5]

CCCCCCCCCCCCCCCC(=O)OC1CCCn2c1nc(C)c(CCN1CCC(c3noc4cc(F)ccc34)CC1)c2=O (stereo not given)
inactive: Potency [1] | Potency [2] | Potency [3] | Potency [4] | Potency [5]

CCC1(C)OC(=O)N(C)C1=O (stereo not given)
inactive: Potency [1] | Potency [2] | Potency [3] | Potency [4] | Potency [5]

C=CC[N@@+]12CC[C@]34c5ccccc5N5/C=C6\C7N(/C=C(\C53)[C@@H](C[C@@H]41)/C(=C/CO)C2)c1ccccc1[C@@]71CC[N@@+]2(CC=C)C/C(=C\CO)[C@@H]6C[C@@H]12 (stereo not given in full)
inactive: Potency [1] | Potency [2] | Potency [3] | Potency [4] | Potency [5]

CNC(=O)OCc1cccc(COC(=O)NC)n1
inactive: Potency [1] | Potency [2] | Potency [3] | Potency [4] | Potency [5]

CC(C)(CO)C(O)C(=O)NCCCC(=O)O (stereo not given)
inactive: Potency [1] | Potency [2] | Potency [3] | Potency [4] | Potency [5]

COc1ccc2c(O[C@H]3CC4C(=O)N(C)CCCC/C=C\[C@@H]5C[C@@]5(C(=O)NS(=O)(=O)C5CC5)NC(=O)[C@@H]4C3)cc(-c3nc(C(C)C)cs3)nc2c1C (stereo not given in full)
inactive: Potency [1] | Potency [2] | Potency [3] | Potency [4] | Potency [5]

CC1(C)S[C@@H]2[C@H](NC(=O)[C@H](N)c3ccccc3)C(=O)N2[C@H]1C(=O)OCOC(=O)[C@@H]1N2C(=O)C[C@H]2S(=O)(=O)C1(C)C
inactive: Potency [1] | Potency [2] | Potency [3] | Potency [4] | Potency [5]

CCCCc1cc2c(=O)c(C(=O)OC)c[nH]c2cc1OCc1ccccc1
inactive: Potency [1] | Potency [2] | Potency [3] | Potency [4] | Potency [5]

CC(C)CN(C[C@@H](O)[C@H](Cc1ccccc1)NC(=O)O[C@H]1CCOC1)S(=O)(=O)c1ccc(N)cc1
inactive: Potency [1] | Potency [2] | Potency [3] | Potency [4] | Potency [5]

C[N+](C)(C)CCOP(=O)([O-])OP(=O)(O)OC[C@H]1OC(n2ccc(N)nc2=O)[C@H](O)[C@@H]1O (stereo not given in full)
inactive: outcome [1] inactive [at 0.573 µM] | outcome [2] inactive [at 0.573 µM] | outcome [3] inactive [at 0.573 µM] | outcome [4] inactive [at 0.573 µM] | outcome [5] inactive [at 0.702 µM]

CCCCOC(=O)C(=O)Nc1cccc(-c2nn[nH]n2)c1
inactive: Potency [1] | Potency [2] | Potency [3] | Potency [4] | Potency [5]

CC1=C(C(=O)OCCN(Cc2ccccc2)c2ccccc2)C(c2cccc([N+](=O)[O-])c2)C(P2(=O)OCC(C)(C)CO2)=C(C)N1 (stereo not given)
inactive: Potency [1] | Potency [2] | Potency [3] | Potency [4] | Potency [5]

NC[C@@H]1O[C@H](O[C@H]2[C@H](O)[C@H](O[C@H]3[C@@H](O)[C@H](N)C[C@H](N)[C@H]3O[C@H]3O[C@H](CN)[C@H](O)[C@H](O)[C@H]3N)O[C@@H]2CO)[C@@H](N)[C@@H](O)[C@@H]1O
inactive: activity change, negative = inhibition [1] -20.9% [at 5.34 µM] | outcome [2] inactive [at 5.34 µM] | activity change, negative = inhibition [3] 3.6% [at 5.34 µM] | activity change, negative = cytotoxicity [4] -3.76% [at 5.34 µM] | activity change, negative = cytotoxicity [5] 2.87% [at 5.25 µM]

Nc1nc2c(c(=O)[nH]1)N(C=O)C(CNc1ccc(C(=O)N[C@@H](CCC(=O)O)C(=O)O)cc1)CN2 (stereo not given in full)
inactive: activity change, negative = inhibition [1] -33% [at 0.573 µM] | activity change, negative = cytotoxicity [2] 2.64% [at 0.573 µM] | outcome [3] inactive [at 0.573 µM] | activity change, negative = cytotoxicity [4] 2.47% [at 0.573 µM] | outcome [5] inactive [at 0.702 µM]
